Pol kappa inh – DNA polymerase kappa (human) inhibition. Q9UBT6. purified Pol kappa, fluorescent DNA synthesis assay, 10 min. Potency, µM (titrated, usually from 107 µM), most hits filed as inhibitors. 400,000 compounds, 0.53% hits. AID 588579
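Activity was followed as the change in fluorescence between reads at 0 and 10 min after starting the reaction with 50 nM substrate. Beforehand, 10 nM polymerase had been preincubated with compound for 15 min at room temperature.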
POLB inh – blocks human DNA polymerase beta activity | P06746 | Pol beta primer extension/strand displacement, fluorescence kinetic | Potency, µM (top dose mostly 114 µM), most hits filed as inhibitors | 340,000 compounds, 1.3% hits
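10 nM enzyme + cpd, 15 min RT; start with substrate 50 nM final; read 0 min and after 10 min RT. Corrected, normalized data; 4-parameter Hill curve fit.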
POLI inh – DNA polymerase iota (human) inhibition | 390,000 compounds, 1% hits | Potency, µM (top dose mostly 115 µM), hits mostly inhibitors | Pol iota fluorescent replication assay, 10 min | Q9UNA4 | AID 588590
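Fluorescent replication assay read twice, at 0 min and 10 min after adding 50 nM (final) substrate. Enzyme (10 nM) and compounds were first incubated 15 min at room temperature; enzyme-free buffer wells were negative controls.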
FEN1 inhibitor – inhibitors of human flap endonuclease 1. P39748. Recombinant FEN1 flap cleavage, fluorescence, 15 min. Potency, µM (doses to about 114 µM), most hits filed as inhibitors. 390,000 compounds, 0.35% hits. AID 588795; also: nearly all actives have a fitted effect of over 65% in size
Target sequence (P39748 whole entry, looked up): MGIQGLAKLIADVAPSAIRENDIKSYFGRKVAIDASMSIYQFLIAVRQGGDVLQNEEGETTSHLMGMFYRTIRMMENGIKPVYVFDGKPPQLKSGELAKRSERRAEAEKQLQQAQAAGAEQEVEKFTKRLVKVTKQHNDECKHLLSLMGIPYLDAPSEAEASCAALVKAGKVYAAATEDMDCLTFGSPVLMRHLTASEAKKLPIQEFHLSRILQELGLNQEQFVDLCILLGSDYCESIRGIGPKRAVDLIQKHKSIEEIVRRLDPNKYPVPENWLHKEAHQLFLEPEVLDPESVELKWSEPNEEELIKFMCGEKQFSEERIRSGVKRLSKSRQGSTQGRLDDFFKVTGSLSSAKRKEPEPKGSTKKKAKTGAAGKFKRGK
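With each library titrated from low to high concentration, compounds met 10 nM FEN1 for 15 min at room temperature before 50 nM substrate was added; readings at 0 and 15 min fed four-parameter Hill curve fits.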
WRN inhibitor – inhibitors of human WRN helicase; Q14191; WRN helicase unwinding, fluorescent forked duplex, kinetic; Potency, µM (doses to about 114 µM), actives largely listed as inhibitors; 360,000 compounds, 0.46% hits; also: nearly all actives have a fitted effect of over 55% in size
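Screening of the MLSMR collection measured strand separation of a quenched forked DNA duplex (100 nM) by 20 nM WRN with 2 mM ATP, all final. Compounds were preincubated with enzyme 15 min at room temperature.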
Pol eta inh – DNA polymerase eta (human) inhibition. Q9Y253. recombinant Pol eta, fluorescent DNA replication assay. Potency, µM (series often up to 114 µM), most hits filed as inhibitors. 390,000 compounds, 1.2% hits. AID 588591
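Pol eta at 10 nM preincubated with compounds 15 min at room temperature; reaction started with fluorescent substrate (50 nM final) and read kinetically at 0 and 10 min.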
Of the large screens only hits and unclear results are named; the others gave an inactive call. The list is not random: actives were taken first. Their share in the collection is about 2.4%. Calls follow the shape of the dose curve; as a rule, active = well fitted curve in the direction sought with a large enough effect; inconclusive = small, poorly fitted or top-dose-only effect, or another doubt; inactive = no such curve, though single readings can be large; an effect the other way counts as inactive or inconclusive.

[N-]=[N+]=Nc1ccc(C(=O)CSC[C@H](NC(=O)CC[C@H](N)C(=O)O)C(=O)NCC(=O)O)cc1	Pol kappa inh inconclusive, POLB inh inconclusive, POLI inh 28.2µM, Pol eta inh inconclusive (no result: FEN1 inhibitor, WRN inhibitor)
COc1ccc(C2CC(c3ccccc3)Oc3ccc(C(C)(C)C)cc32)cc1 (configuration not stated)	none (no result: POLB inh, WRN inhibitor, Pol eta inh)
NCCNC(=O)c1ccc(Cl)cn1	none (no result: POLB inh, POLI inh, FEN1 inhibitor, WRN inhibitor, Pol eta inh)
Cc1ccc(/C=C2\SC(N3CCN(C(c4ccccc4)c4ccccc4)CC3)=NC2=O)o1	POLB inh 39.8µM
COc1ccc(NC(=O)c2ccccc2NS(=O)(=O)c2ccc(C)cc2)c([N+](=O)[O-])c1	none
N#C/C(=C(/O)COc1ccccc1)c1nc2ccccc2s1	none
Cc1cc(=O)c2cc3nc(-c4cccnc4)oc3c(Br)c2o1	POLB inh 39.8µM (no result: Pol kappa inh, POLI inh, FEN1 inhibitor, WRN inhibitor, Pol eta inh)
CCOc1cc(CNc2ccc(O)cc2)cc(Br)c1OCc1ccccc1F	FEN1 inhibitor inconclusive
Cc1cc(C)cc(NC(=O)Cn2c(=O)oc3cc(S(=O)(=O)N4CCCC4)ccc32)c1	POLB inh inconclusive (no result: WRN inhibitor, Pol eta inh)
O=C1/C(=C/c2ccc(O)c(O)c2)Oc2ccccc21	Pol kappa inh 13µM (no result: POLB inh, POLI inh, FEN1 inhibitor, WRN inhibitor, Pol eta inh)
O=C(N/N=C/c1ccc([N+](=O)[O-])o1)c1cc(-c2ccncc2)nc2ccccc12	Pol kappa inh inconclusive, POLB inh inconclusive, POLI inh inconclusive, Pol eta inh 89µM
COc1cccc(/C=N/NC(=O)c2cc(-c3cccn3C)n[nH]2)c1O	POLB inh inconclusive, POLI inh inconclusive, WRN inhibitor inconclusive
COc1c(C)cc(NS(=O)(=O)c2ccc3c(c2)OCCO3)cc1C	none (no result: WRN inhibitor, Pol eta inh)
CCOC(=O)c1nc2sc3c(c2c(=O)[nH]1)CCCC3	none
Cc1ccc(N=Cc2cccc(O)c2O)c(C)c1	Pol kappa inh 20µM, POLB inh 10µM, POLI inh 3.55µM, FEN1 inhibitor 4.47µM (no result: WRN inhibitor, Pol eta inh)
OCCCNC(=S)Nc1ccc2nccnc2c1	POLI inh 14µM, FEN1 inhibitor 40µM
Cc1ccccc1NC(=O)COC(=O)c1ccccc1OCC(=O)Nc1ccc(Br)cc1	none (no result: POLB inh, WRN inhibitor, Pol eta inh)
Nc1ccc(/C=C/c2nc3ccccc3s2)cc1	none (no result: POLB inh, WRN inhibitor, Pol eta inh)
O=C(N/N=C/c1ccc(-c2cccc([N+](=O)[O-])c2)o1)c1ccccc1O	POLB inh inconclusive, FEN1 inhibitor inconclusive, Pol eta inh 50µM
N#C/C(=C/c1ccc(Cl)cc1)c1nc(-c2ccc(Br)cc2)cs1	POLI inh inconclusive (no result: WRN inhibitor)
Oc1ccccc1Oc1ncc(Br)c(Cl)n1	POLB inh 22.4µM, POLI inh 50.1µM
CN1CCN(C2=C(NS(=O)(=O)c3ccccc3)C(=O)c3ccccc3C2=O)CC1	none
O=C(Nc1ccc(F)cc1F)c1cccc2c1C(=O)N(C1CCCCC1)C2	POLB inh 13µM, POLI inh inconclusive (no result: WRN inhibitor)
CC1/C=C/C=C/C=C/C=C/C=C/C=C/C=C/C(OC2OC(C)C(O)C(N)C2O)CC2O[C@@](O)(CC(O)CC(O)C(O)CCC(O)CC(O)CC(=O)OC(C)[C@H](C)C1O)CC(O)C2C(=O)O (some centres not stated)	Pol kappa inh 3.5µM (no result: POLB inh, POLI inh, FEN1 inhibitor, WRN inhibitor, Pol eta inh)
COc1ccc(C(=O)NCC(=O)OCC(=O)c2ccc3ccccc3c2)cc1	none (no result: POLB inh, WRN inhibitor, Pol eta inh)
Cc1noc(C)c1-c1cncnc1NCc1ccccc1	none (no result: POLB inh, POLI inh, FEN1 inhibitor, WRN inhibitor, Pol eta inh)
[N-]=C=C1C(=S)NC(=O)[C@H]([n+]2ccccc2)[C@H]1c1ccc(Cl)cc1	POLB inh inconclusive
CCN(CC)S(=O)(=O)c1cccc(C(=O)N/N=C/c2cccc(O)c2O)c1	POLI inh 20µM, WRN inhibitor inconclusive
O=c1c(-c2cc(O)c(O)c(O)c2)coc2cc(O)c(O)c(O)c12	Pol kappa inh 0.398µM (no result: POLB inh, POLI inh, FEN1 inhibitor, WRN inhibitor, Pol eta inh)
CCC(Sc1ncc(S(=O)(=O)c2ccc(C)cc2)c(=O)[nH]1)C(=O)Nc1cc(C)ccc1C (configuration not stated)	POLB inh 25.1µM, POLI inh inconclusive (no result: WRN inhibitor)
O=C(O)C1Cc2ccccc2CN1S(=O)(=O)c1ccccc1 (configuration not stated)	Pol eta inh 79.4µM
CC(C)(C)NS(=O)(=O)c1ccc(CCC(=O)NCc2ccco2)cc1	none
CCCCCC(O)C=CC1C(O)CC(O)C1CC=CCCCC(=O)O (configuration not stated)	none (no result: Pol kappa inh, POLB inh, POLI inh, FEN1 inhibitor)
CCc1ccc(NC(=O)Cn2c(=O)ccc3cc(S(=O)(=O)N4CCCC4)ccc32)cc1	Pol eta inh 89µM (no result: WRN inhibitor)
CC/C(C)=N/Nc1nc2c(c(=O)[nH]c(=O)n2C)n1Cc1ccccc1	POLB inh inconclusive, POLI inh 15.8µM, Pol eta inh inconclusive
CC(=O)NCCNC(=O)c1ccc(Cn2c(=O)[nH]c3ccsc3c2=O)cc1	none
CC1=Nc2cc(C(=O)O)ccc2Sc2ccc(Br)cc21	Pol kappa inh inconclusive, POLI inh inconclusive, Pol eta inh 50.1µM
O=[N+]([O-])c1ccc2c(c1)S(=O)(=O)C=C2	none (no result: POLB inh, POLI inh, FEN1 inhibitor, WRN inhibitor, Pol eta inh)
CCCCCCCCCC[n+]1ccc(/C=C/c2ccc(N(C)C)cc2)c2ccccc21	Pol kappa inh 40µM, POLI inh 50µM, FEN1 inhibitor 79µM (no result: POLB inh, WRN inhibitor, Pol eta inh)
O=C(CSc1nc2scc(-c3ccco3)c2c(=O)n1-c1ccccc1)N1CCOCC1	none
COc1ccc(-c2cc(-c3ccc(Cl)cc3)c(C#N)c(SCC(=O)O)n2)cc1	POLB inh 31.6µM
O=C(Cc1cccs1)Nc1nnc(-c2ccccc2)s1	none
O=c1cc(-c2ccc(O)cc2)oc2c1ccc1ccccc12	Pol eta inh 56.2µM (no result: POLB inh)
O=C(O)c1ccc(OCc2ccc(C(=O)O)o2)cc1	POLB inh inconclusive, Pol eta inh 32µM
C[C@H]1CC2[C@@H]3CCC4=CC(=O)C=C[C@]4(C)[C@@]3(F)[C@@H](O)C[C@]2(C)[C@@]1(O)C(=O)CO (some centres not stated)	POLI inh inconclusive (no result: Pol kappa inh, FEN1 inhibitor, WRN inhibitor)
COc1ccccc1CNC(=O)C(C)Sc1ccsc1[N+](=O)[O-] (configuration not stated)	POLI inh inconclusive, Pol eta inh 39.8µM
Cc1nc(N2CCCC2)c2c(C(=O)Nc3ccc(C)c(Cl)c3)c(C)oc2n1	none (no result: WRN inhibitor)
CC[N+](C)(C)c1ccc(/C=C/c2ccncc2)cc1	POLI inh 79µM, FEN1 inhibitor inconclusive (no result: POLB inh, WRN inhibitor, Pol eta inh)

Source: PubChem BioAssay (National Center for Advancing Translational Sciences (NCATS))
